Values without a mark were called inactive. The rule behind the calls is not given here.

Consider 38 molecules from publication PMC13494018.

B1: design_614_ef6b398b-10cb-4a07-8087-96dafb4f9c83_1163_dldesign_0_cycle1_af2pred (protein)
chain: EAAREAALALMNEALALLVEETGRDPRLAPALALMSKAVIEMAKDPEKGIELAEKAAEEAKKVDPEVGEKVKKLVEEAKKAVKA
B2: design_614_ef6b398b-10cb-4a07-8087-96dafb4f9c83_875_dldesign_0_cycle1_af2pred (protein)
chain: AAARARLAAALEVAKVAADLEANAKANPATAALASATATATIKHAAAIVAEVDPAAGAAVAAAATAAEAIAIITAALKAA
B3: design_615_ab801fab-270b-4f6a-b2b5-83c165df418c_671_dldesign_0_cycle1_af2pred (protein)
chain: SPDAVAARGYLAMLRAAVAELERAAEELARDPEKAAEARALVERARALLAEAEALLADPAQAAAAAAAARAALEEVLEFIRRARELAA
B4: design_614_ef6b398b-10cb-4a07-8087-96dafb4f9c83_1883_dldesign_0_cycle1_af2pred (protein)
chain: EEEKKKLEEIKKLLEKAMEEAIKLVAADPEVQKRLKELAEELKKAETAGEAIRVALRAASVAGQVNPEAARVILTAAEEGAKLAK
B5: design_615_ab801fab-270b-4f6a-b2b5-83c165df418c_209_dldesign_0_cycle1_af2pred (protein)
chain: SAQAQEAATRAAEALARHLARQVAEHGVSDADFEGNVDILVALGRQSAAAGEAAAAVLEEAKAADPERFGAAAERLKAAAAEAK
B6: design_615_ab801fab-270b-4f6a-b2b5-83c165df418c_662_dldesign_0_cycle1_af2pred (protein)
chain: AAAQAKALAAEAKAYIAKAKEAAAAGNLGEAAQLASKALLKAAQAANLDPAFAPVLDEAQATVEAIAAAQAAAA
B7: design_614_ef6b398b-10cb-4a07-8087-96dafb4f9c83_1491_dldesign_0_cycle1_af2pred (protein)
chain: EERLKEILKLIKEAKKALEESPQLAAQKLAEAAELASEFPEIAVAAVRAIAFAPNPERAKEALEEALKLAEEALKK
B8: design_615_ab801fab-270b-4f6a-b2b5-83c165df418c_597_dldesign_0_cycle1_af2pred (protein)
chain: AAAAEAITKATLAAIEKTAEKIVEAAEKATPEEAKKLAESVKKLAETGVGIATAASPELGKEAKEKAEKLKEKAKEAVKKVKE
B9: design_614_ef6b398b-10cb-4a07-8087-96dafb4f9c83_2192_dldesign_0_cycle1_af2pred (protein)
chain: AAAALQAATIALGSLRALAESARRSNAESAKKLAELAEDLAADAKANAAKAAADPAYAAQAKAVAEEAKRALEETKRIAEEKAEA
B10: design_614_ef6b398b-10cb-4a07-8087-96dafb4f9c83_1258_dldesign_0_cycle1_af2pred (protein)
chain: AEQEKAAQLALNTAKAALKRAKAGSAEEARAAAETAKLAAEAAKVNSTDPAVIKEAEKVAEETKKVAEAK
B11: design_614_ef6b398b-10cb-4a07-8087-96dafb4f9c83_2028_dldesign_0_cycle1_af2pred (protein)
chain: NAAAAEMAAAAAAFAATAAAAVTLSPEAGRKAVSAAFTAALTAISALGATASDEQTVAAMNTVWSTYIAATTALQAKAA
B12: design_614_ef6b398b-10cb-4a07-8087-96dafb4f9c83_1173_dldesign_0_cycle1_af2pred (protein)
chain: LLEEALALGAEAIAEGQEAIALAVALGPEFQPFALELSRLMARIAAAQIQLVRDPEAGAAALREEIEELRRAIQELLDSL
B13: design_614_ef6b398b-10cb-4a07-8087-96dafb4f9c83_1110_dldesign_0_cycle1_af2pred (protein)
chain: GEELAESAKKLMEVLKDVAKDAAARDPANAAKYLADAKKAEEEAKKALEESPEKGMQAAQDALAKFQKAAIAAAKA
B14: design_615_ab801fab-270b-4f6a-b2b5-83c165df418c_246_dldesign_0_cycle1_af2pred (protein)
chain: AEREEAALAEAEKALAEAKKLVEAALADPATAATTVGEATALLTAAIERASREVSPERALEVAQEAARIQADGIKALA
B15: design_615_ab801fab-270b-4f6a-b2b5-83c165df418c_234_dldesign_0_cycle1_af2pred (protein)
chain: LEESARKAAELALDLAKYAAANPATAPQALASIAGLARNAIEAGAEAAKLMAEALKKGAEYVAKNGTAAQAEQVKAIRERAERGAREA
B16: design_614_ef6b398b-10cb-4a07-8087-96dafb4f9c83_1557_dldesign_0_cycle1_af2pred (protein)
chain: SAAAAALAAANAEIDAHAARAVELAAGLPHAEEVRALITAGAAAAKSGTQLAEAFRLFSEAARLSNEATRAELRKAIAAANKAALA
B17: design_614_ef6b398b-10cb-4a07-8087-96dafb4f9c83_950_dldesign_0_cycle1_af2pred (protein)
chain: AAAAAERTLAGIETLLEILRAAAADPRVTPAQLRAVINAARTAVEELERLDPELGREARERVEAAAREAEAAV
B18: design_615_ab801fab-270b-4f6a-b2b5-83c165df418c_0_dldesign_0_cycle1_af2pred (protein)
chain: AAAERLAQRLEAARLIAEAAGVPEEVARRVAELVADPATFPEAVALAKAVGGGAMLILAAARSGSLENARKMAEAAA
B19: design_615_ab801fab-270b-4f6a-b2b5-83c165df418c_555_dldesign_0_cycle1_af2pred (protein)
chain: AAAALAAAAAAARAAATAALAETLELAEEAQRLGDSETSLALSRQANRIAGLYIAGVRDPRLAPEAGKRAEELRREAERLYKEAL
B20: design_614_ef6b398b-10cb-4a07-8087-96dafb4f9c83_1766_dldesign_0_cycle1_af2pred (protein)
chain: ARAELEAQLAKAKEAAAQAQAAAAQLAALGGTATAAAITAAAQRALAAAEADLSKAPEALTFLQALLQQAQHQVAQLT
B21: design_614_ef6b398b-10cb-4a07-8087-96dafb4f9c83_1043_dldesign_0_cycle1_af2pred (protein)
chain: AAAEAAAVSKKAAELAKKALEKAKRMSPEEAINLAFQVATQAIRLGADAEAAINAIKIASEKGPEAGLKYLAEALEK
B22: design_615_ab801fab-270b-4f6a-b2b5-83c165df418c_110_dldesign_0_cycle1_af2pred (protein)
chain: SAELAKLNGEALELAKLGAEEGAEYAEKAMELVIEAARLAGDEEGAKYAEEMREEALKAAKESPKEAAQIVMTALSRVFSRIAA
B23: design_615_ab801fab-270b-4f6a-b2b5-83c165df418c_137_dldesign_0_cycle1_af2pred (protein)
chain: MEKEKELLKKAKELYEAAKTMAEVAKNAVALGHRSGALAAIKGIEQAAKAIEELAKEAKDEEVKKKIKELAKEAKKLAEEMKKLAEKA
B24: design_614_ef6b398b-10cb-4a07-8087-96dafb4f9c83_1060_dldesign_0_cycle1_af2pred (protein)
chain: SAVEVLKRSIEAVARQALEAAERLIELDPELGERAREEVERLRAEALAAADADPAEGGALLVELLRLNAEIRRRAEELE
B25: design_614_ef6b398b-10cb-4a07-8087-96dafb4f9c83_2138_dldesign_0_cycle1_af2pred (protein)
chain: SEALRAEAARLANAALALLSRASVAFGNALSPTLATAVDAFLAADREGDAETRLAVARAALAAAEAAVAAAAAAA
B26: design_614_ef6b398b-10cb-4a07-8087-96dafb4f9c83_1868_dldesign_0_cycle1_af2pred (protein)
chain: TAAIATATIVALTKTASRSSVEDAKKLVEVAVGIAASLSAADAKAAIDAGLKVAKELAEEKNTETASVVAKELEKGGAKVAAEKA
B27: design_614_ef6b398b-10cb-4a07-8087-96dafb4f9c83_1693_dldesign_0_cycle1_af2pred (protein)
chain: AEELREEAERLREESRRLREEGIKGNAEEARKALLEINRNAGRLARLAVEASQLDPEVAAVANEALAEALENARALDETRRKLAA
B28: design_615_ab801fab-270b-4f6a-b2b5-83c165df418c_251_dldesign_0_cycle1_af2pred (protein)
chain: AAAAAEAAAVQARGGALLDELKERTSELSPEAVSRASLLLTRGLTYASQPATLAEGRRYVDEAEAIIRSA
B29: design_614_ef6b398b-10cb-4a07-8087-96dafb4f9c83_2152_dldesign_0_cycle1_af2pred (protein)
chain: GAAEEERRRHQEAVERAEAAVKELEALAKQLAADPHGAVFAQAMVDQARRALEEAKTGDLETAEEALRVITSNLEMAKAIL
B30: design_614_ef6b398b-10cb-4a07-8087-96dafb4f9c83_884_dldesign_0_cycle1_af2pred (protein)
chain: MAVSDTLATNLATAERLLQRGIELAKTDPQAGIAQLRAAEILAQGTAAAAAAAGDTATAARAQAVAERARQAIEEV
B31: design_615_ab801fab-270b-4f6a-b2b5-83c165df418c_650_dldesign_0_cycle1_af2pred (protein)
chain: SSEREVLEAEGREWGRLIAAADAVSPALAAEVARALAEKAVADPGFLYALNVAVATVAREGSPAAAAVARAALAEASKAVIAKL
B32: design_615_ab801fab-270b-4f6a-b2b5-83c165df418c_622_dldesign_0_cycle1_af2pred (protein)
chain: VTPEEAHQALASTVMRLAQQLGLSGGAISTGLRLASEAARAFAEDPEKMRKVVEEGAKKIEALEGEKGKVVGEELRRKAEEIVA
B33: design_615_ab801fab-270b-4f6a-b2b5-83c165df418c_67_dldesign_0_cycle1_af2pred (protein)
chain: AVKEEAQKVLAESLEYMEKYKDDKEVVAEFNKAANYASKAITGPEETGKEYLAKAKEYLEKGKALAKEKEA
B34: design_615_ab801fab-270b-4f6a-b2b5-83c165df418c_149_dldesign_0_cycle1_af2pred (protein)
chain: AAAALEAIRDEGAATLTALAGPQLGALFRVAVQAAISGKLELAEQLLDAVVAEAAAINPAAAEKAKELKALALAIARA
B35: design_614_ef6b398b-10cb-4a07-8087-96dafb4f9c83_1662_dldesign_0_cycle1_af2pred (protein)
chain: SEEAQKKLEEAKRLLELAKEKLATDPQQGLVYALEAQELAAEALKDPEFAEEAQEILEEASRVASQAAARAIAQAQA
B36: design_615_ab801fab-270b-4f6a-b2b5-83c165df418c_153_dldesign_0_cycle1_af2pred (protein)
chain: SAAGEIGAKAIEAMKKAYEYAKLYESGEDEKAKEKAKEAAEKLKELAKEAAKAGAAGARLAKVAKASAENALKIAKE
B37: design_615_ab801fab-270b-4f6a-b2b5-83c165df418c_702_dldesign_0_cycle1_af2pred (protein)
chain: GEELREKAEKEAKQTLELVEGALEYAKTASPEAAALMEKALEEVKKLIELGKKSDAEEYAKYVEKARKVAFNAIAQATALIAA
B38: design_615_ab801fab-270b-4f6a-b2b5-83c165df418c_121_dldesign_0_cycle1_af2pred (protein)
chain: GKDEELAKEAKKIAEAAEGVAASALALAAQPGLLAAAAAFARKAAEELERLGKENSKELEKVAKKEAKRAKEAAERVEAALKAATA

For this assay, the target named is CD276, Q5ZPR3.
CD276, Q5ZPR3, sequence (Q5ZPR3 whole entry): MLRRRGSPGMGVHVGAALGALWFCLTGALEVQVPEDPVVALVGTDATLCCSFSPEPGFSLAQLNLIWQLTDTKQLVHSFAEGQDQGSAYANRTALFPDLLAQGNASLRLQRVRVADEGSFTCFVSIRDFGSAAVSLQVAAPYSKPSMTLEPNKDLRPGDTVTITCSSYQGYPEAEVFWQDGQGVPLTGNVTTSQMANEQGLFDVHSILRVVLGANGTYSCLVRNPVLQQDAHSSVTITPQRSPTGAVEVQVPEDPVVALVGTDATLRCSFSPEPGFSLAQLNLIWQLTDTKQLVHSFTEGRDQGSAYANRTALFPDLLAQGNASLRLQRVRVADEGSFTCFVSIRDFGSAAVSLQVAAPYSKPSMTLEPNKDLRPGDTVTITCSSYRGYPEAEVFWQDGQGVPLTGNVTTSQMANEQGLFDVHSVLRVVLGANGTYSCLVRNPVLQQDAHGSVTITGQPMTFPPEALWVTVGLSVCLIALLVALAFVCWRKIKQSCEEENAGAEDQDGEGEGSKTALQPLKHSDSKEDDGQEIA
As to B1, the “binding in a display sort” value was “not found”. Consider B2, for which the “binding in a display sort” value is “not found”. On to B3, for which the “binding in a display sort” value was “not found”. With B4, the “binding in a display sort” value is “not found”. B5: the “binding in a display sort” value was “not found”. With B6, the “binding in a display sort” value was “not found”. Consider B7, for which the “binding in a display sort” value was “not found”.

B8: the “binding in a display sort” value was “not found”. In the case of B9, the “binding in a display sort” value was “not found”. Consider B10, for which the “binding in a display sort” value was “not found”.

Regarding B11, the “binding in a display sort” value was “not found”. For B12, the “binding in a display sort” value is “not found”. Turning to B13, the “binding in a display sort” value is “not found”. Turning to B14, the “binding in a display sort” value is “not found”. The same measure for B15: “not found”; for B16: “not found”; for B17: “not found”. On to B18, for which the “binding in a display sort” value is “not found”. Regarding B19, the “binding in a display sort” value is “not found”. Consider B20, for which the “binding in a display sort” value was “not found”. On to B21, for which the “binding in a display sort” value was “not found”. The same measure for B22: “not found”; for B23: “not found”. As for B24, the entry is “not found”; as for B25, “not found”; as for B26, “not found”. Take B27: the “binding in a display sort” value was “not found”. Consider B28, for which the “binding in a display sort” value was “not found”. Consider B29, for which the “binding in a display sort” value is “not found”. Turning to B30, the “binding in a display sort” value is “binds (active)”. For B31, the “binding in a display sort” value is “not found”.

Turning to B32, the “binding in a display sort” value was “not found”. Turning to B33, the “binding in a display sort” value is “not found”.

Regarding B34, the “binding in a display sort” value was “not found”. In the case of B35, the “binding in a display sort” value is “not found”. As for B36, the “binding in a display sort” value was “not found”. As for B37, the “binding in a display sort” value is “not found”. B38: the “binding in a display sort” value was “not found”.
